This passage reports binding signal and Kd results from publication PMC5913336, “True equilibrium measurement of transcription factor-DNA binding affinities using automated polarization microscopy”.

pKd: −log10 of the molar value.

Usually pKd stands for the negative decadic logarithm of the Kd, by convention in mol/L. A lower pKd goes with a large Kd.

Sequence of Gsc (P54366 267-356): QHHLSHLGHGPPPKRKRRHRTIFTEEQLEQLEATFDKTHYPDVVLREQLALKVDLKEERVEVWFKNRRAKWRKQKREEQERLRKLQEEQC

The first experiment concerns the target Gsc (Drosophila melanogaster, UniProt P54366 267-356). As to the kind of experiment: FP; 33 mM phosphate pH 7.0, 90 mM NaCl, 0.01% Tween 20, 0.1 mM DTT, 0.5% agarose; room temperature. As to conditions: tags: N-GST (pGEX-6P-1, kept); dsDNA, one strand shown.
On to AACTAATCCGAT, for which the binding signal was 2.52 Kd / Kd of best base at the position.

For AATTAAGCCGAT, the binding signal was 4.74 Kd / Kd of best base at the position.

On to AATTAATTCGAT, for which the binding signal is 3.3 Kd / Kd of best base at the position.

AATTAATCCGCT: the binding signal is 3.18 Kd / Kd of best base at the position.

For the sequence AATTAATCCGAC, the binding signal is 1.04 Kd / Kd of best base at the position.

Regarding AATTAATCTGAT, the binding signal was 1.95 Kd / Kd of best base at the position.

For the sequence AATTAATCCTAT, the binding signal is 2.32 Kd / Kd of best base at the position.

Turning to ATTTAATCCGAT, the binding signal is 3.67 Kd / Kd of best base at the position.

For AATAAATCCGAT, the binding signal was 8.9 Kd / Kd of best base at the position.

Regarding AATTAATCCAAT, the binding signal is 1.29 Kd / Kd of best base at the position.

In the case of AATTAAACCGAT, the binding signal was 9.22 Kd / Kd of best base at the position.

In the case of AAATAATCCGAT, the binding signal was 4.25 Kd / Kd of best base at the position.

Regarding AATTTATCCGAT, the binding signal was 12.6 Kd / Kd of best base at the position.

In the case of AATTGATCCGAT, the binding signal is 12.6 Kd / Kd of best base at the position.

As to AATTAATCGGAT, the binding signal is 3.62 Kd / Kd of best base at the position.

As to AATTACTCCGAT, the binding signal was 24.4 Kd / Kd of best base at the position.

Take AATTCATCCGAT: the binding signal is 36.4 Kd / Kd of best base at the position.

For AATTAATCCCAT, the binding signal is 1.16 Kd / Kd of best base at the position.

Turning to AATGAATCCGAT, the binding signal is 42.9 Kd / Kd of best base at the position.

For the sequence AATTATTCCGAT, the binding signal is 24.5 Kd / Kd of best base at the position.

Consider AATTAATCCGAA, for which the binding signal is 1.15 Kd / Kd of best base at the position.

Regarding AATTAATGCGAT, the binding signal is 9.37 Kd / Kd of best base at the position.

As to AATTAATCCGGT, the binding signal was 1.99 Kd / Kd of best base at the position.

With AATTAGTCCGAT, the binding signal was 10.6 Kd / Kd of best base at the position.

Take AGTTAATCCGAT: the binding signal was 4.01 Kd / Kd of best base at the position.

In the case of AAGTAATCCGAT, the binding signal was 4.46 Kd / Kd of best base at the position.

On to AATTAACCCGAT, for which the binding signal is 13.1 Kd / Kd of best base at the position.

Take AATCAATCCGAT: the binding signal was 23.5 Kd / Kd of best base at the position.

ACTTAATCCGAT: the binding signal is 10.4 Kd / Kd of best base at the position.

As for GATTAATCCGAT, the binding signal was 1.37 Kd / Kd of best base at the position.

In the case of AATTAATACGAT, the binding signal is 9.77 Kd / Kd of best base at the position.

AATTAATCCGAG: the binding signal is 1.56 Kd / Kd of best base at the position.

For the sequence TATTAATCCGAT, the binding signal is 2.48 Kd / Kd of best base at the position.

Consider AATTAATCCGTT, for which the binding signal was 1.04 Kd / Kd of best base at the position.

For the sequence CATTAATCCGAT, the binding signal is 4.41 Kd / Kd of best base at the position.

As for AATTAATCAGAT, the binding signal is 1.75 Kd / Kd of best base at the position.

The next experiment has as its target T1, Optix (Drosophila melanogaster, UniProt Q95RW8 139-229).
T1 sequence: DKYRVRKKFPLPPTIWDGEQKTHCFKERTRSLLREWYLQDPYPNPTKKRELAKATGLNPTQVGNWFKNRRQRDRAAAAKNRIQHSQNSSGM
Described as above. As to conditions: tags: N-GST (pGEX-6P-1, kept); dsDNA, one strand shown.
Take AGAGTGACAGCT: the binding signal is 185 Kd / Kd of best base at the position.

Sequence AGAGTGATAGCT had a pKd of roughly 8.30.

In the case of AGAGTGATAGAT, the binding signal is 16.1 Kd / Kd of best base at the position.

AGAGTGATTGCT: the binding signal was 49 Kd / Kd of best base at the position.
